activation, Potency and activity change, negative = inhibition data for 16 compounds are collected here from PubChem BioAssay (NCATS).

Test [1] addresses Cellular tumor antigen p53 (Homo sapiens) (UniProt P04637). Nature of the test: Primary qHTS for small molecule compounds that upregulate eGFP-tagged delta133p53alpha (in N-terminal) cells. (AID 2060322). Also: nearly all actives have a fitted effect of over 75% in size. Also: potency is read from the fitted curve at half-maximal effect.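 As to activation: cells pre-induced with doxycycline then dosed without doxycycline; series mostly up to about 56 µM; 0% = DMSO vehicle and 100% = reference activator.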 As to conditions: NCI-H358 eGFP-delta133p53alpha fluorescence, 24 h; activation: hits give high values. The method, boiled down: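 NCI-H358 cells pre-induced 24 h with 10 ng/ml doxycycline for eGFP-delta133p53alpha, plated dox-free and exposed 24 h at 37C to titrated compounds. Fixed, Hoechst-stained; gated GFP peak intensity by laser scanning cytometry, normalized to DMSO (0%) and 57.5 uM 5-azacytidine (100%).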
In general terms: In qHTS, concentration-response curves come from the screen itself.

The target in test [2] is Aldehyde dehydrogenase, mitochondrial (Homo sapiens) (UniProt P05091). Nature of the test: qHTS for Inhibitors of the Aldehyde Dehydrogenase Family (ALDH2) Primary screen (AID 2061308).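 Also: plate controls were vehicle for no effect and reference inhibitor for full effect; nearly all actives have a fitted effect of over 55% in size.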
Test [3] concerns the target Retinaldehyde dehydrogenase 3 (Homo sapiens) (UniProt P47895). In words: qHTS for Inhibitors of the Aldehyde Dehydrogenase Family (ALDH1A3) Primary screen (AID 2061315).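 Also: plate controls were DMSO vehicle for no effect and reference inhibitor for full effect.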

Records with an inconclusive call do not appear. A number with no mark means an inactive call. Active and inactive are the calls of the source. Calls follow the shape of the dose curve; as a rule, active = well fitted curve in the direction sought with a large enough effect; inconclusive = small, poorly fitted or top-dose-only effect, or another doubt; inactive = no such curve, though single readings can be large; an effect the other way counts as inactive or inconclusive.

Cellular tumor antigen p53 (Homo sapiens), sequence (P04637 whole entry, looked up): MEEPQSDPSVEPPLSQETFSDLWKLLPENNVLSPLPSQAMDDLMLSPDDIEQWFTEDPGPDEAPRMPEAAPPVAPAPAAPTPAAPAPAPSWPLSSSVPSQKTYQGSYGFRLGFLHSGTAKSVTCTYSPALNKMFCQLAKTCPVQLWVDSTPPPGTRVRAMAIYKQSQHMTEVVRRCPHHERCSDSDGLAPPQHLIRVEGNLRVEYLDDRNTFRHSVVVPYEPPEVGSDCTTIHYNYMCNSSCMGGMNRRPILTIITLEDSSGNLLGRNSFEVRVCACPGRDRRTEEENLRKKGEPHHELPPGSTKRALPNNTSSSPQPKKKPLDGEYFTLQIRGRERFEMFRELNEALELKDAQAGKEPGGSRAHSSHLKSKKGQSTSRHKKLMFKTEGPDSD

As for `COC(=O)C1=CO[C@@H](O[C@@H]2O[C@H](CO[C@@H]3O[C@H](CO)[C@@H](O)[C@H](O)[C@H]3O)[C@@H](O)[C@H](O)[C@H]2O)[C@@H]2C(CO)=CC[C@H]12`, in test [1], the activation was 8.4%. Besides, the Potency entry in test [2] and in test [3] was “inactive” each time.

With `C/C=C(\C)C(=O)O[C@H]1C=CC(=O)O[C@H]1/C=C/[C@@H](O)[C@H](C)O`, the Potency in test [1] was 26.9 µM (active). The Potency entry in test [2] and in test [3] was “inactive” each time.

`C=C1CCC2[C@@](C)(C(=O)O)CCC[C@@]2(C)[C@@H]1CCc1ccoc1` (stereo partly drawn): the activation in test [1] is 1.79%. The Potency result in test [2] and in test [3] was “inactive” throughout.

On to `C[C@H](CCC(=O)O)[C@H]1CC[C@H]2[C@@H]3C[C@H](O)[C@@H]4C[C@H](O)CC[C@]4(C)[C@H]3CC[C@]12C`, for which the activation in test [1] is 1%. Further, the Potency entry in test [2] and in test [3] was “inactive” in each case.

Take `CCOC(=O)N1c2ccc(C(F)(F)F)cc2C(N(Cc2cc(C(F)(F)F)cc(C(F)(F)F)c2)C(=O)OC)CC1CC` (stereo not drawn): in test [1], the activation was -4.3%. In addition, the Potency result in test [2] and in test [3] was “inactive” in each case.

Take `C=C1C(=O)O[C@@H]2/C=C(/C)CC3C=C(C[C@H](OC(=O)/C(C)=C\C)[C@@H]12)C(=O)O3` (stereo partly drawn): in test [1], the Potency was 11.7 µM (active). The Potency result in test [2] and in test [3] was “inactive” in each case.

Turning to `CC1(C)CC23[C@@H]4CC(=O)[C@@H]2COC(=O)[C@@H]3CC[C@H]41`, the activation in test [1] is -5.36%. Further, the Potency entry in test [2] and in test [3] was “inactive” each time.

Consider `CC1C=CC2CCCCC2C1CCC1CC(O)CC(=O)O1` (stereo not drawn), for which the activation in test [1] was -0.893%. The Potency entry in test [2] and in test [3] was “inactive” in each case.

Take `CCCCNc1ncc(C(=O)NCc2ccc(-n3ccnc3)cc2)c(NC2CCC(O)CC2)n1` (stereo not drawn): the Potency in test [1] is 21.3 µM (active). The Potency entry in test [2] and in test [3] was “inactive” each time.

Consider `C=CC(C)(O)CC/C=C(\C)C(=O)OC1C(O)C(CO)OC(OC(=O)C23CCC(C)(C)CC2C2=CCC4C5(C)CCC(OC6OC(COC7OCC(OC(C)=O)C(O)C7OC7OC(COC(C)=O)C(O)C(O)C7O)C(O)C(O)C6O)C(C)(C)C5CCC4(C)C2(C)C(O)C3O)C1OC1OCC(OC2OCC(O)C(OC3OCC(O)C(O)C3O)C2O)C(O)C1O` (stereo not drawn), for which the activation in test [1] was -9.16%. Besides, the values for the activity change, negative = inhibition in test [2] and in test [3] were 5.34% [at 11.2 µM] and 15% [at 11.2 µM], respectively.

As to `C=CC1(C)CC(OC(=O)C(=C)C(O)COC(C)=O)C(C(=C)C(=O)OC)C(O)C1C(=C)CO` (stereo not drawn), in test [1], the activation is -2.29%. The Potency entry in test [2] and in test [3] was “inactive” each time.

Consider `CC1(C)CC[C@]2(C(=O)O[C@@H]3O[C@H](CO)[C@@H](O)[C@H](O)[C@H]3O)CC[C@]3(C)C(=CCC4[C@@]5(C)CC[C@H](O[C@@H]6O[C@H](C(=O)O)[C@@H](O)[C@H](O[C@@H]7O[C@H](CO)[C@H](O)[C@H](O)[C@H]7O)[C@H]6O)C(C)(C)C5CC[C@]43C)C2C1` (stereo partly drawn), for which, in test [1], the activation was -9.92%. Moreover, the Potency entry in test [2] and in test [3] was “inactive” throughout.

Turning to `C[C@H](/C=C/[C@@]1(O)[C@H](C)CC(=O)CC1(C)C)O[C@@H]1O[C@H](CO[C@@H]2OC[C@@H](O)[C@H](O)[C@H]2O)[C@@H](O)[C@H](O)[C@H]1O`, the activation in test [1] was -6.11%. Also, the Potency entry in test [2] and in test [3] was “inactive” each time.

For `C/C=C(/C)C(=O)O[C@H]1C=C(C)C[C@H](OC(=O)c2ccc(O)cc2)C2[C@](O)(C(C)C)CC[C@@]21C` (stereo partly drawn), the activation in test [1] is -5.34%. Besides, the Potency entry in test [2] and in test [3] was “inactive” each time.

For the compound `O=C(Nc1nnc(-c2ccc3c(c2)OCCO3)o1)C1CCCCC1`, the activation in test [1] is -8.33%. Also, the Potency entry in test [2] and in test [3] was “inactive” throughout.

Turning to `CCCCn1ccc(N2CCC(c3ccccc3)CC2)c(Cl)c1=O`, in test [1], the activation was -2.33%. Moreover, the Potency result in test [2] and in test [3] was “inactive” each time.
